Measurements as given in the supplement of paper PMC7595190.
Counter-ions that a name gives are not always drawn. A number with no mark means an inactive call.

Tested on: MV4-11
Assay: CellTox Green cytotoxicity fluorescence relative to DMSO vehicle (fold of vehicle RFU); higher = more cell death (loss of membrane integrity), active = 2 or more
Method: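 Paediatric AML cell lines (MV4-11, CMK, Kasumi-1; 4x10^4 cells/well, 96-well) treated with single compounds from the Selleckchem apoptosis library at 0.01, 0.1 and 1 µM. Cytotoxicity was read with CellTox Green (RFU, Ex 485/Em 520) at 24, 48 and 72 h and normalised to the 0.1% DMSO vehicle. Normalised RFU >= 2 was taken as a successful, cell-killing treatment.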

## CN1CCN(CCCNc2ncc(Cl)c(-c3cc4c(C(=O)NC5CC5)cccc4s3)n2)CC1
0.01 µM, 24 h
  CellTox Green cytotoxicity fluorescence: 0.979
0.01 µM, 48 h
  CellTox Green cytotoxicity fluorescence: 0.976
0.01 µM, 72 h
  CellTox Green cytotoxicity fluorescence: 0.987
0.1 µM, 24 h
  CellTox Green cytotoxicity fluorescence: 0.956
0.1 µM, 48 h
  CellTox Green cytotoxicity fluorescence: 0.966
0.1 µM, 72 h
  CellTox Green cytotoxicity fluorescence: 0.965
1 µM, 24 h
  CellTox Green cytotoxicity fluorescence: 0.903
1 µM, 48 h
  CellTox Green cytotoxicity fluorescence: 0.93
1 µM, 72 h
  CellTox Green cytotoxicity fluorescence: 0.926

## Cc1nn(C)c(COc2ccc(N3CCN(S(=O)(=O)N(C)C)CC3)cc2)c1-c1cccc2c(CCCOc3cccc4ccccc34)c(C(=O)O)n(CCN3CCOCC3)c12
0.01 µM, 24 h
  CellTox Green cytotoxicity fluorescence: 0.991
0.01 µM, 48 h
  CellTox Green cytotoxicity fluorescence: 0.986
0.01 µM, 72 h
  CellTox Green cytotoxicity fluorescence: 0.981
0.1 µM, 24 h
  CellTox Green cytotoxicity fluorescence: 1.05
0.1 µM, 48 h
  CellTox Green cytotoxicity fluorescence: 1.1
0.1 µM, 72 h
  CellTox Green cytotoxicity fluorescence: 1.12
1 µM, 24 h
  CellTox Green cytotoxicity fluorescence: 1.15
1 µM, 48 h
  CellTox Green cytotoxicity fluorescence: 1.49
1 µM, 72 h
  CellTox Green cytotoxicity fluorescence: 1.67

## COc1ccc(CCNCc2ccc(OCc3ccc(Cl)nc3)c(OC)c2)cc1OC
0.01 µM, 24 h
  CellTox Green cytotoxicity fluorescence: 0.971
0.01 µM, 48 h
  CellTox Green cytotoxicity fluorescence: 0.978
0.01 µM, 72 h
  CellTox Green cytotoxicity fluorescence: 0.996
0.1 µM, 24 h
  CellTox Green cytotoxicity fluorescence: 0.949
0.1 µM, 48 h
  CellTox Green cytotoxicity fluorescence: 0.961
0.1 µM, 72 h
  CellTox Green cytotoxicity fluorescence: 0.967
1 µM, 24 h
  CellTox Green cytotoxicity fluorescence: 0.953
1 µM, 48 h
  CellTox Green cytotoxicity fluorescence: 0.949
1 µM, 72 h
  CellTox Green cytotoxicity fluorescence: 0.945

## O=C1C(=O)N(Cc2ccc(Cl)c(Cl)c2)c2ccccc21 [Apoptosis Activator 2]
0.01 µM, 24 h
  CellTox Green cytotoxicity fluorescence: 0.971
0.01 µM, 48 h
  CellTox Green cytotoxicity fluorescence: 0.978
0.01 µM, 72 h
  CellTox Green cytotoxicity fluorescence: 0.98
0.1 µM, 24 h
  CellTox Green cytotoxicity fluorescence: 1.02
0.1 µM, 48 h
  CellTox Green cytotoxicity fluorescence: 1.03
0.1 µM, 72 h
  CellTox Green cytotoxicity fluorescence: 1.02
1 µM, 24 h
  CellTox Green cytotoxicity fluorescence: 1.02
1 µM, 48 h
  CellTox Green cytotoxicity fluorescence: 1.13
1 µM, 72 h
  CellTox Green cytotoxicity fluorescence: 1.13

## COc1c/c(=C2\C=c3ccccc3=N2)[nH]/c1=C\c1[nH]c(C)cc1C [Obatoclax Mesylate]
0.01 µM, 24 h
  CellTox Green cytotoxicity fluorescence: 0.935
0.01 µM, 48 h
  CellTox Green cytotoxicity fluorescence: 0.93
0.01 µM, 72 h
  CellTox Green cytotoxicity fluorescence: 0.916
0.1 µM, 24 h
  CellTox Green cytotoxicity fluorescence: 0.96
0.1 µM, 48 h
  CellTox Green cytotoxicity fluorescence: 0.997
0.1 µM, 72 h
  CellTox Green cytotoxicity fluorescence: 1.02
1 µM, 24 h
  CellTox Green cytotoxicity fluorescence: 1.21
1 µM, 48 h
  CellTox Green cytotoxicity fluorescence: 1.78
1 µM, 72 h
  CellTox Green cytotoxicity fluorescence: 2.14 (active)
